Screening data deposited in PubChem by National Center for Advancing Translational Sciences (NCATS).
The list is not random: actives were taken first. Their share in the collection is about 9.8%.
JMJD2E inh: qHTS Assay for Inhibitors of Human Jumonji Domain Containing 2E (JMJD2E); JMJD2E catalytic domain, FDH-coupled NADH fluorescence (FDH is formaldehyde dehydrogenase); Potency, µM (series often up to 57.1 µM), actives largely listed as inhibitors; hit rate 1.6% among 230,000; also: nearly all actives have a fitted effect of over 50% in size
Target sequence (B2RXH2 1-337 limits assumed): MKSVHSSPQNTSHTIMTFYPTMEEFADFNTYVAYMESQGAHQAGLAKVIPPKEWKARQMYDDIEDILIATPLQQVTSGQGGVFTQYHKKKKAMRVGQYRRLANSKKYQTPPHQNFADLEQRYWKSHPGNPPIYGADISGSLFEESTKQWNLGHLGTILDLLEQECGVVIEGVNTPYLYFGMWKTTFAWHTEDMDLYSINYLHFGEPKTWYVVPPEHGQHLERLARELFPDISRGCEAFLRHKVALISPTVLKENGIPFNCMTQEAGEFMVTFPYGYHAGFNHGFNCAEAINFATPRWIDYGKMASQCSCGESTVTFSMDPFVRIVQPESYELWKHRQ
HttQ103 aggreg: qHTS Multiplex Assay to Identify Dual Action Probes in a Cell Model of Huntington: Aggregate Formation (GFP); PC12 HttQ103-GFP aggregates, Acumen cytometry, 40 h; Potency, µM (series often up to 46.1 µM), actives largely listed as inhibitors; hit rate 1.1% among 220,000; active = well fitted curve in the direction sought with a large enough effect; inconclusive = small, poorly fitted or top-dose-only effect, or another doubt; inactive = no such curve, though single readings can be large; an effect the other way counts as inactive or inconclusive; also: nearly all actives have a fitted effect of over 60% in size
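Quantitative HTS on tebufenozide-induced (100 nM) PC12 cells stably expressing polyQ103 Huntingtin exon 1–GFP. Reduction of bright GFP aggregates, detected by laser scanning cytometry after lysis, identified actives across the titration.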
HPGD block: qHTS Assay for Inhibitors of HPGD (15-Hydroxyprostaglandin Dehydrogenase); 15-hydroxyprostaglandin dehydrogenase [NAD(+)] (Homo sapiens), P15428; purified HPGD, NADH fluorescence kinetic, PGE2 substrate; Potency, µM, most hits filed as inhibitors; hit rate 4.3% among 150,000
Target sequence (P15428 whole entry, looked up): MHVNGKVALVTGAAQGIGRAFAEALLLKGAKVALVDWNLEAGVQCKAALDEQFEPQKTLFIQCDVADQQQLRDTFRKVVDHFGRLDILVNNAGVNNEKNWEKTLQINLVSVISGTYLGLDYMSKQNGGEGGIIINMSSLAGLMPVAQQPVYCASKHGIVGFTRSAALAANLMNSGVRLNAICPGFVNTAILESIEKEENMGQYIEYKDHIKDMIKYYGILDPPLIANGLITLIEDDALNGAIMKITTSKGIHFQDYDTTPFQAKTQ
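20 nM HPGD preincubated 15 min at room temperature with compound in 50 mM Tris-HCl pH 8, 0.01% Tween 20. Started with 1 mM NAD+ and 30 uM prostaglandin E2; NADH fluorescence (360/450 nm) read 5 times over 30-s intervals, last minus first.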
CBFb RUNX1 block: qHTS Assay for Compounds Blocking the Interaction Between CBF-beta and RUNX1 for the Treatment of Acute Myeloid Leukemia | Potency, µM (top dose mostly 59.8 µM), most hits filed as inhibitors | AlphaScreen CBFb-His/RUNX1-biotin binding, biochemical | 230,000 tested, under 10 active | AID 1477, 2009 | Runt-related transcription factor 1 (Homo sapiens) + Core-binding factor subunit beta …; active = well fitted curve in the direction sought with a large enough effect; inconclusive = small, poorly fitted or top-dose-only effect, or another doubt; inactive = no such curve, though single readings can be large; an effect the other way counts as inactive or inconclusive
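AlphaScreen proximity signal reports loss of binding between His-tagged CBF-beta and biotin-labelled RUNX1, each at 30 nM. Proteins are pre-associated for 20 minutes, compounds added for 15 minutes, then beads for 90 minutes, all at ambient temperature.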
HTT cytoprotect: qHTS Multiplex Assay to Identify Dual Action Probes in a Cell Model of Huntington: Cytoprotection (ATP). PC12 HTT-Q103 induced, cytoprotection, ATP luminescence, 40 h. Potency, µM (series often up to 56.4 µM), actives largely listed as activators. hit rate 0.14% among 230,000; active = well fitted curve in the direction sought with a large enough effect; inconclusive = small, poorly fitted or top-dose-only effect, or another doubt; inactive = no such curve, though single readings can be large; an effect the other way counts as inactive or inconclusive; also: nearly all actives have a fitted effect of over 45% in size
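Huntington model: PC12 line, ecdysone-inducible HTTQ103 exon1–GFP, tebufenozide 100 nM. Test articles in a dose series. Endpoint luminescence from cellular ATP.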
ALDH1A1 inh: qHTS Assay for Inhibitors of Aldehyde Dehydrogenase 1 (ALDH1A1); Aldehyde dehydrogenase 1A1 (Homo sapiens), P00352; Purified ALDH1A1, NADH fluorescence, propionaldehyde substrate; Potency, µM (highest dose often 75.3 µM), actives largely listed as inhibitors; hit rate 7.3% among 220,000
Of the large screens only hits and unclear results are named; the others gave an inactive call. Unless noted, calls follow the shape of the dose curve; as a rule, active = well fitted inhibition curve with a large enough effect (not every such curve was filed as active); inconclusive = small, poorly fitted or top-dose-only effect, or another doubt; inactive = no such curve, though single readings can be large or run the other way.

CC1(C)Cc2c(sc3c2c(N)nc(=S)n3Cc2ccc(Br)cc2)CO1	none (no result: HPGD block, ALDH1A1 inh)
Nc1[nH]c(=S)[nH]c(=O)c1-c1ccccc1	HPGD block 25.1µM, ALDH1A1 inh inconclusive
Cc1cc(C=C2C(=O)c3ccccc3C2=O)c(C)n1-c1ccc(Cl)cc1	ALDH1A1 inh 2.2µM
COc1cccc(/C=N/NC(=O)CNC(=O)C2COc3ccccc3O2)c1O (centres undefined)	JMJD2E inh 18µM, HttQ103 aggreg 13µM
Cc1ccc(S(=O)(=O)NCCNC(=O)N2CCOCC2)cc1	none
O=Nc1c(-c2cccc([N+](=O)[O-])c2)nc2ncccn12	JMJD2E inh inconclusive (no result: HPGD block, ALDH1A1 inh)
Cc1cc(/C=C2/NC(=O)N(c3ccccc3)C2=O)c(C)n1C(C)C	JMJD2E inh 22µM, ALDH1A1 inh inconclusive (no result: HTT cytoprotect)
CC(=O)N1CCc2cc(Br)cc(S(=O)(=O)CCC(=O)N3CCN(c4ccccn4)CC3)c21	none (no result: HPGD block)
Cc1cc(C)c2cc3c(N)c(C(=O)N4CCc5ccccc5C4)sc3nc2c1	HPGD block 7.08µM
CS(=O)(=O)Nc1cccc(C2=NN(S(C)(=O)=O)C(c3ccc4c(c3)OCO4)C2)c1 (centres undefined)	none
C/C(=N\OCc1nc2ccccc2c(=O)n1/N=C/c1cc([N+](=O)[O-])ccc1O)c1ccccc1	JMJD2E inh inconclusive (no result: HPGD block, ALDH1A1 inh)
C=CCn1c(-c2ccc(Cl)cc2)c[nH]c1=S	HPGD block 11.2µM, ALDH1A1 inh 1.41µM
COCCNC(=S)N/N=C(\C)c1ccc(O)cc1	none
O=S(=O)(Nc1ccc2c(c1)OCCO2)c1ccc(Br)s1	HttQ103 aggreg 13µM
COc1ccc(N2CCN(C(=O)CSc3nnc(Cn4nnc5ccccc54)n3C)CC2)cc1	ALDH1A1 inh 14µM
Nc1ccc(SCc2nc3cccc4c3n2CCC4)cc1	none (no result: HPGD block, ALDH1A1 inh)
CCC1CCCCN1C(=O)CSc1nnc(-c2c[nH]c3ccccc23)o1 (centres undefined)	ALDH1A1 inh 13µM
CCOC(=O)c1sc2nc(C)nc(SCC(=O)N(CC)C3CCS(=O)(=O)C3)c2c1C (centres undefined)	ALDH1A1 inh inconclusive (no result: HPGD block)
COc1ccc(C(=O)c2ccccc2)cc1	none (no result: HPGD block)
Cc1ccc(C2CC(=O)NC(SCCC(C)C)=C2C#N)cc1 (centres undefined)	HPGD block inconclusive, ALDH1A1 inh 13µM
CCn1c(C)cc(/C=C2\NC(=O)N(CC(=O)Nc3ccc(F)cc3)C2=O)c1C	JMJD2E inh inconclusive (no result: HPGD block)
O=c1cc(-c2ccc([N+](=O)[O-])cc2)nc2cc(-c3ccc(F)cc3)[nH]n12	ALDH1A1 inh 7.9µM
Cc1cccc(C)c1NC(=O)CCCSc1nnc(-c2ccco2)o1	none
CCn1c(SCC(=O)NCc2ccco2)nnc1-c1cccs1	JMJD2E inh inconclusive, HttQ103 aggreg inconclusive, HPGD block 25µM, ALDH1A1 inh 8.9µM
COc1ccccc1C1C([N+](=O)[O-])=CC([N+](=O)[O-])=CN1C (centres undefined)	ALDH1A1 inh 13µM (no result: HTT cytoprotect)
Cc1ccc(S(=O)(=O)N2CCCN(C(=O)OC(C)(C)C)CC2)cc1	none (no result: HPGD block, ALDH1A1 inh)
CN(C)CC(O)COc1cc2ccccc2cc1C(=O)N1CCCCC1 (centres undefined)	HPGD block 28µM
COC(=O)CSc1nc2ccccn2c(=O)c1C=O	JMJD2E inh inconclusive (no result: HPGD block)
COc1ccc(NC(=O)CSc2nnnn2C2CCCC2)cc1	ALDH1A1 inh 2.51µM (no result: HPGD block)
C=CCN1C(=O)C(O)(CC(=O)c2ccc(N)cc2)c2ccccc21 (centres undefined)	ALDH1A1 inh 5.6µM
Cc1ccccc1Oc1nc(-c2ccccn2)nc2ccccc12	none (no result: HPGD block)
CSc1cccc(NC(=S)N(CCC(C)C)C2CCN(C(C)C)CC2)c1	none (no result: HPGD block)
CCCCn1c(/N=C/c2ccc(N(C)C)cc2)nc2ccccc21	ALDH1A1 inh 2.82µM
COc1cc(/C=C(\C#N)C(=O)NCCc2ccccc2)cc(OC)c1O	none (no result: HPGD block)
CCCC1=NN2C(=N)/C(=C\c3cc(C)n(Cc4ccccc4)c3C)C(=O)N=C2S1	JMJD2E inh inconclusive (no result: HPGD block)
Cc1ccc(C)c(SCC(=O)OCC(=O)c2ccco2)c1	HPGD block 18µM, ALDH1A1 inh inconclusive
COc1ccccc1/C=N/NC(=O)CSc1cc(C)nc2ccccc12	ALDH1A1 inh inconclusive (no result: HPGD block)
CC(C)CN(C)C(=O)CCc1nnc(Cc2cccc(C(F)(F)F)c2)o1	none (no result: HPGD block)
Cn1nc(C(F)(F)F)c(/C=N/OC(=O)c2ccccc2)c1SCc1ccc(Cl)cc1	HttQ103 aggreg inconclusive
COc1ccc(N2CCN(C(=O)CSc3nnc(-c4cc5ccccc5cc4O)n3C)CC2)cc1	HttQ103 aggreg 13µM
O=C(NC(c1ccccc1)c1ccccc1)C1CCCO1 (centres undefined)	none (no result: HPGD block)
CCN(CC)CCOC(=O)c1ccc(Cl)cc1Cl	none (no result: HttQ103 aggreg, HPGD block, HTT cytoprotect)
CCOC(=O)Cc1c(C)nc2c(-c3ccc(Cl)cc3)c(C)[nH]n2c1=O	JMJD2E inh inconclusive, HttQ103 aggreg 18µM, HPGD block inconclusive, ALDH1A1 inh inconclusive
COc1c2ccoc2nc2c(OC)c(OC[C@H](O)C(C)(C)O)ccc12	JMJD2E inh inconclusive, HPGD block inconclusive, ALDH1A1 inh inconclusive (no result: HttQ103 aggreg)
COc1ccc(NS(=O)(=O)c2cn(C)c(=O)n(C)c2=O)cc1	none (no result: HPGD block, ALDH1A1 inh)
CCOC(=O)c1c(-c2ccc(OC)cc2)csc1NC(=O)CCN1C(=O)c2ccccc2C1=O	HPGD block 28.2µM, ALDH1A1 inh 35.5µM
CCCCCC(=O)NC(=S)Nc1ccccc1C(=O)OC	ALDH1A1 inh inconclusive
CCCCN(C(=O)c1c(C)[nH]c(C(=O)OCC)c1C)c1ccccc1	none
O=C(OCc1nnc(-c2ccc(Br)cc2)o1)c1cncc(Br)c1	none (no result: HPGD block)
O=C(COc1cc(Cl)c(Cl)cc1Cl)N1CCN(c2ccccn2)CC1	JMJD2E inh inconclusive (no result: HPGD block, HTT cytoprotect)
CCOC(=O)c1ccc(NC(=S)NCCC2=CCCCC2)cc1	HPGD block 14µM, ALDH1A1 inh inconclusive
